Data: PubChem BioAssay AID652042 (Broad Institute, 2013)
The whole screen tested about 1,100 compounds, of which about 350 (32%) were called active. How the calls were made is not given here. Not all results are given here. Measured potencies and affinities stand elsewhere.

assay: viability loss in CEM21 cells – cell-based, CellTiter-Glo luminescence, cherry-picked, cytotoxicity control for viral fusion inhibitor project, dose response (AID 652042); details: CellTiter-Glo ATP luminescence, 24 h; series mostly up to 35 µM

| Structure (SMILES) | activity change, negative = cytotoxicity |
| --- | --- |
| CC(C)(C)OC(=O)N1CCc2onc(-c3ccc(Br)cc3)c2C1=O | inactive |
| C=CC[n+]1c(-c2ccc(C)cc2)csc1NNC(=O)Nc1ccccc1 | 1.1% [at 8 µM] (inactive) |
| COc1ccc(C(C)=O)cc1CC1(C)C(=O)Nc2ccc(-c3ccccc3OC)cc21 (configuration not stated) | inactive |
| COc1cc(OCC(=O)NC(C)C)cc2c1C(=O)O[C@@H](C)CCCC(=O)CCCCC2 | inactive |
| CSc1cccc(N2CC(C(=O)Nc3cccc(S(=O)(=O)N4CCCC4)c3)CC2=O)c1 (configuration not stated) | inactive |
| CSc1ccc(CN(C)C(=O)c2cccc(S(=O)(=O)N3CCN(Cc4ccccc4)CC3)c2)cc1 | inactive |
| COc1cc(NC2c3ccccc3C(=O)N2Cc2ccc3c(c2)OCO3)cc(OC)c1OC (configuration not stated) | inactive |
| O=C(NC12CC3CC(CC(C3)C1)C2)OCCNC1CCCCC1 | inactive |
| O=C1CCCC2=C1C(c1cccs1)Nc1ccccc1N2 (configuration not stated) | inactive |
| CC[C@]1(C(=O)OC)[C@H]2C(=O)N(Cc3ccccc3)C(=O)[C@H]2[C@H]2CN=C(SCc3ccc(C#N)cc3)N21 | inactive |
| CCOc1ccc(NS(=O)(=O)c2ccc(C(=O)N(C)CCc3ccc(OC)c(OC)c3)cc2)cc1 | inactive |
| CC(C)C[C@@H](CN(C)N=O)N(C[C@H](Cc1ccccc1)N(CCc1ccccc1)N=O)N=O | inactive |
| CCc1nc2ccc(C(=O)N3CCN(C(=O)c4ccco4)CC3)cn2c1N(C)Cc1ccc(OC)cc1 | inactive |
| C[C@@]12C(=O)N(Cc3ccccc3)CC(=O)N1[C@H]1c3ccccc3OC[C@@H]1[C@@H]2c1ccccc1 | inactive |
| O=S1(=O)c2c(cccc2N2CCCCC2)O[C@H](COCc2ccccc2)CN1C1CC1 | inactive |
| COc1ccc(CCNC(=O)C2CCCN(Cc3nc(-c4cccc(Cl)c4)oc3C)C2)cc1OC (configuration not stated) | inactive |
| Cc1oc(-c2ccc(Cl)cc2)nc1CN1CCCC(C(=O)NCc2cccnc2)C1 (configuration not stated) | inactive |
| Nc1cc(-c2ccccc2)nn1S(=O)(=O)c1ccc(F)cc1 | inactive |
| c1cnc2ccc(C(c3nnnn3C3CCCCC3)N3CCCCC3)cc2c1 (configuration not stated) | inactive |
| C=CCNc1ncnc2ccc(Br)cc12 | inactive |
| c1ccc(CNc2ncnc3ccccc23)cc1 | inactive |
| CCN(C[C@H]1N[C@@](C)(C(=O)OC)[C@H]2C(=O)N(Cc3ccccc3)C(=O)[C@@H]12)S(=O)(=O)c1ccc(C(C)(C)C)cc1 | inactive |

| Structure (SMILES) | activity change, negative = cytotoxicity |
| --- | --- |
| CC1(Cc2ccc(Cl)cc2)C(=O)Nc2ccc(-c3cccnc3)cc21 (configuration not stated) | inactive |
| O=C(CNc1ccc(F)cc1)c1ccccc1 | inactive |
| COc1cccc(Cl)c1NC(=O)N1CCc2c([nH]c3ccccc23)C1C(F)(F)F (configuration not stated) | inactive |
| O=C(CCCCn1c(=O)[nH]c2ccccc2c1=O)N1CCN(c2cccc(C(F)(F)F)c2)CC1 | inactive |
| COc1ccc(N2CCN(C(=O)C3CCC(Cn4c(=S)[nH]c5ccccc5c4=O)CC3)CC2)cc1 (configuration not stated) | inactive |
| CC(C)CCSc1nc(N)c(C#N)cc1C#N | inactive |
| COC(=O)C1(C(=O)OC)C[C@H](c2ccc(OC)cc2)N(Cc2ccccc2OC)[C@@H]1c1cccs1 | inactive |
| COc1ccc(CNc2ncnc3ccccc23)cc1 | inactive |
| CC(C)(C)c1ccc(C(=O)Nc2ccc(CC(=O)O)cc2)o1 | inactive |
| Cc1nn(C)c(C)c1CN(C)S(=O)(=O)c1ccc2ccccc2c1 | inactive |
| CS(=O)(=O)N(Cc1ccc(Cl)cc1)c1ccc(C(=O)NCCC2=CCCCC2)cc1 | inactive |
| Cc1ccc2c(c1)c1c3n2CCN(CC(N)=O)C3CCC1 (configuration not stated) | inactive |
| CO[C@H]1CN(C)C(=O)c2cc(NS(=O)(=O)c3ccc(Cl)cc3)ccc2OC[C@@H](C)N(C)C[C@@H]1C | inactive |
| Cc1cc2ncn(S(=O)(=O)N3CCCCC3)c2cc1C | inactive |
| CC(=O)Nc1sc2c(c1C(c1ccc(F)cc1)N1CCOCC1)CCCC2 (configuration not stated) | inactive |
| CC(C)(C)c1ccc(C(=O)N2CCCCCC2=O)cc1 | inactive |
| CN(C[C@@H](CC1CCCCC1)N(C[C@H](Cc1ccccc1)N(CCc1ccccc1)N=O)N=O)N=O | inactive |
| CC[C@]1(C(=O)OC)[C@H]2C(=O)N(Cc3ccccc3)C(=O)[C@H]2[C@H]2CN=C(SCC3CC3)N21 | inactive |
| CO[C@@H]1CN(C)C(=O)c2ccc(NC(C)=O)cc2OC[C@@H](C)N(Cc2cncnc2)C[C@@H]1C | inactive |
| COc1ccc(-c2cn3c(C)c(C(=O)Nc4cccc(NC(C)=O)c4)sc3n2)cc1 | inactive |
| O=C(N/N=C/c1ccc(-n2ccnc2)cc1)c1cccs1 | inactive |
| Cc1ccc(-n2nnnc2-c2cnn(-c3ccc(F)cc3)c2C(F)(F)F)cc1 | inactive |

| Structure (SMILES) | activity change, negative = cytotoxicity |
| --- | --- |
| CCc1ccc([C@H]2[C@@H]3C(=O)C[C@@H]4C(=O)N(C5CCCCC5)C(=O)[C@@H]4[C@@H]3CN2S(=O)(=O)c2ccc(C)cc2)cc1 | inactive |
| COc1ccc(OC2C(=O)N(Cc3ccc4c(c3)OCO4)C2c2cccs2)cc1 (configuration not stated) | inactive |
| COC(=O)[C@H](Cc1ccccc1)NC(=O)Cn1cnc(C(=O)Nc2ccc(C)c(C)c2)n1 | inactive |
| O=S(=O)(c1ccccc1Cl)N1CCCC1c1nc(-c2ccc(Cl)cc2)no1 (configuration not stated) | inactive |
| CCNC(=O)C[C@@H]1CC[C@@H]2[C@H](COC[C@@H](O)CN2C(=O)c2ccccn2)O1 | inactive |
| COc1ccc(CCNc2oc(-c3cccc4ccccc34)nc2P(=O)(OC)OC)cc1OC | inactive |
| COC(=O)C1(C(=O)OC)C[C@H](c2ccccc2)N(Cc2ccccc2OC)[C@@H]1c1ccccc1 | inactive |
| COc1ccc(S(=O)(=O)Nc2ccc3c(c2)CC(=O)N([C@H](C)CO)C[C@H](C)[C@H](CN(C)S(=O)(=O)c2cccs2)O3)cc1 | inactive |
| CC(C)CNS(=O)(=O)c1ccc(CCC(=O)N2CCN(Cc3ccc4c(c3)OCO4)CC2)cc1 | inactive |
| C[C@@]12C(=O)N(Cc3ccco3)CC(=O)N1[C@H]1c3ccccc3OC[C@@H]1[C@@H]2c1ccccc1 | inactive |
| CN1C(=O)C2(c3ccccc31)N(C)CC(c1ccccc1)C21SC(=S)N(Cc2ccco2)C1=O (configuration not stated) | inactive |
| O=C(NCCCN1CCc2ccccc2C1)Nc1ccc(Cl)cc1 | inactive |
| CCCCn1c(N)c(N(CC(C)C)C(=O)c2ccc(S(=O)(=O)N(CC)c3ccccc3)cc2)c(=O)[nH]c1=O | inactive |
| NC(=O)c1sc2nccc(Nc3ccccc3)c2c1N | inactive |
| CCc1nc2ccc(C(=O)NCCN3CCNC3=O)cn2c1N(CC)Cc1cccc(Br)c1 | inactive |
| Cc1ccccc1OCC(=O)Nc1cccc(C(=O)O)c1 | inactive |
| O=C(Nc1ccc(F)cc1)C1CCCN1S(=O)(=O)c1ccc(Br)cc1 (configuration not stated) | inactive |
| CC(=O)c1c(C)[nH]c(C(=O)OCC(=O)Nc2c(C)cccc2C)c1C | inactive |
| Cc1ccc(-c2nnc(N3CCN(C(=O)COc4ccccc4)CC3)c3ccccc23)cc1 | inactive |
| O=C(Cc1ccc(S(=O)(=O)N2CCOCC2)s1)N1CCN(S(=O)(=O)c2ccc(Cl)cc2)CC1 | inactive |
| Cc1cc(Cl)ccc1OCC(=O)NNC(=O)C1CSC2(C)CCC(=O)N12 (configuration not stated) | inactive |
| CC(NC(=O)c1cc(S(=O)(=O)N(C)C)ccc1N1CCCC1)C1CC2CCC1C2 (configuration not stated) | inactive |

| Structure (SMILES) | activity change, negative = cytotoxicity |
| --- | --- |
| COCCCn1c(-c2ccc(S(=O)(=O)N3CCOCC3)cc2)csc1=Nc1ccccc1 | inactive |
| O=C(CCc1ccc(S(=O)(=O)N2CCOCC2)cc1)Nc1nc(COc2ccccc2)cs1 | inactive |
| O=C(CN1C(=O)c2ccccc2S1(=O)=O)N1CCc2ccccc21 | inactive |
| Clc1ccc(-c2noc(CSc3nnc(-c4ccncc4)n3-c3ccccc3)n2)cc1 | inactive |
| Cc1cccc(C)c1NC(=O)N1CCN(c2nc3ccccc3s2)CC1 | inactive |
| COc1ccc(-c2nnn(CC(=O)N(Cc3cccs3)C(C)C(=O)NC3CCCC3)n2)cc1OC (configuration not stated) | inactive |
| O=C(NC1CCCCC1)C(c1cccs1)N(Cc1cccs1)C(=O)c1ccco1 (configuration not stated) | inactive |
| c1ccc2c(c1)OCC(CNc1ncnc3nc[nH]c13)O2 (configuration not stated) | inactive |
| C[C@H](C(=O)N(C)C[C@@H]1OCc2ccccc2-c2ccccc2C(=O)N([C@@H](C)CO)C[C@H]1C)c1ccccc1 | inactive |
| C[C@H](C(=O)N(C)C[C@@H]1OCc2ccccc2-c2ccccc2C(=O)N([C@@H](C)CO)C[C@@H]1C)c1ccccc1 | inactive |
| C[C@H]1CN([C@@H](C)CO)C(=O)c2c(c3ccccc3n2C)-c2ccccc2CO[C@H]1CN(C)C(=O)Nc1cccc(F)c1 | inactive |
| COc1ccc(CNC(=O)N(C)C[C@H]2OCc3ccccc3-c3ccccc3C(=O)N([C@H](C)CO)C[C@@H]2C)cc1 | inactive |
| C[C@H](CO)N1C[C@H](C)[C@@H](CN(C)C(=O)[C@H](Cc2ccccc2)N(C)C)OCc2ccccc2-c2c(n(C)c3ccccc23)C1=O | inactive |
| C[C@H]1CN([C@@H](C)CO)C(=O)c2ccccc2-c2ccccc2CO[C@@H]1CN(C)C(=O)Nc1cccc(C(F)(F)F)c1 | inactive |
| CO[C@H](C(=O)N(C)C[C@@H]1OCc2ccccc2-c2c(n(C)c3ccccc23)C(=O)N([C@H](C)CO)C[C@@H]1C)c1ccccc1 | inactive |
| C[C@H]1CN([C@@H](C)CO)C(=O)c2c(c3ccccc3n2C)-c2ccccc2CO[C@H]1CN(C)C(=O)Cc1ccccc1 | inactive |
| CC1(C)C2CCC1(C)C(OCCNCCOC(=O)Nc1ccccc1)C2 (configuration not stated) | inactive |
| CCN1C(=O)[C@H]2[C@@H](c3ccc(C)cc3)N3C(=O)N(c4cccc(Br)c4)C(=O)[C@@]3(CC)[C@H]2C1=O | inactive |
| CCN1C(=O)[C@H]2[C@@H](c3ccc(C)cc3)N3C(=O)N(c4cccc(Br)c4)C(=O)[C@@]3(CC(C)C)[C@H]2C1=O | inactive |
| C[C@H](CO)N1C[C@H](C)[C@H](CN(C)S(=O)(=O)c2cccs2)Oc2ccc(NC(=O)Cc3cn(C)c4ccccc34)cc2CC1=O | inactive |
| CCC(C)(C)NC(=O)C(NS(=O)(=O)c1cccs1)c1ccccc1 (configuration not stated) | inactive |
